From the supplement of paper PMC6522484
Where “and” joins values, the source holds several entries; their conditions need not be identical. Equal values may be shown once. ± gives the standard deviation of the averaged measurements.

Experiments:
DLD1 [1] = experiment: cell viability (CellTiter-Glo) relative to plate median (fraction of plate median); higher = more viable cells; details: 5 µM; treatment time 24 h; reporter: 7TFP
How it was run: (§1)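 Each entry is a luminescence signal normalised to the plate median, averaged over independent replicates. The replicate count was two, and the cells were colorectal cancer lines with stable lentiviral TCF/Wnt firefly luciferase reporters exposed to library compounds at a final 5 µM for 24 h. Firefly luciferase and CellTiterGlo were measured on parallel plates.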

HCT116 = experiment: as above; details: 5 µM; treatment time 24 h; reporter: TCF4/Wnt
How it was run: as §1

SW480 [2] = experiment: as above; details: 5 µM; treatment time 24 h; reporter: 7TFP
How it was run: as §1

DLD1 [3] = experiment: TCF/Wnt firefly luciferase reporter signal relative to plate median (fraction of plate median); higher = higher Wnt reporter signal; details: 5 µM; treatment time 24 h; reporter: 7TFP
How it was run: as §1

SW480 [4] = experiment: as above; details: 5 µM; treatment time 24 h; reporter: 7TFP
How it was run: as §1

Row | SMILES | cell viability (DLD1 [1]) | cell viability (HCT116) | cell viability (SW480 [2]) | TCF/Wnt firefly luciferase reporter signal (DLD1 [3]) | TCF/Wnt firefly luciferase reporter signal (SW480 [4])
1 | CC(=O)Oc1c2c(c(CC=C(C)C)c3c1C(=O)C1=C[C@@H]4CC5C(C)(C)OC(C/C=C(\C)C(=O)O)(C4=O)[C@@]15O3)OC(C)(CCC=C(C)C)C=C2 (stereo not given in full) | 0.809 ± 0.046 | 0.933 ± 0.047 | 0.913 ± 0.08 | 0.706 ± 0.067 | 0.814 ± 0.26
2 | O=C1C=C2C(=CCOC2O)O1 (stereo not given) | 0.883 ± 0.19 | 0.606 ± 0.2 | 0.9575 ± 0.0064 | 0.993 ± 0.18 | 0.499 ± 0.025
3 | N#C/C(=C\c1ccc(O)cc1)C(=O)O [alpha-CYANO-4-HYDROXYCINNAMIC ACID] | 1.01 ± 0.014 | 1.04 ± 0.058 | 0.9385 ± 0.0078 | 0.996 ± 0.034 | 0.913 ± 0.033
4 | CC(=O)OCC1=C(C(=O)O)N2C(=O)[C@@H](NC(=O)CCC[C@@H](N)C(=O)O)[C@H]2SC1 | 0.955 ± 0.13 | 0.906 ± 0.13 | 0.9165 ± 0.0064 | 1.175 ± 0.0071 | 1.09 ± 0.05
5 | CC(=O)OC1CCC23C(=O)OC45CCC(C6=CC(=O)OC6)C4(C)CCC2C5CCC3(O)C1 (stereo not given) | 0.688 ± 0.011 | 0.397 ± 0.066 | 0.7175 ± 0.0021 | 0.202 ± 0.05 | 0.389 ± 0.011
6 | CC(=O)O[C@H]1CC[C@@]2(C)[C@H](CC[C@@H]3[C@@H]2CC[C@]2(C)[C@@H](C4=CC(=O)OC4)[C@@H](OC(C)=O)C[C@]32O)C1 | 0.633 ± 0.0092 | 0.723 ± 0.06 | 0.82 ± 0.086 | 0.277 ± 0.1 | 0.592 ± 0.088
7 | COc1cc([C@@H]2c3cc4c(cc3[C@H](O)[C@H]3COC(=O)[C@@H]23)OCO4)cc(OC)c1OC | 1.04 ± 0.1 | 0.774 ± 0.025 | 1.22 ± 0.11 | 0.819 ± 0.052 | 0.887 ± 0.057
8 | O=C(O)CCC1NCC2CC1CN1CCCCC21 (stereo not given) | 0.999 ± 0.044 | 1.08 ± 0.042 | 0.971 ± 0.023 | 1.27 ± 0.28 | 1.11 ± 0.078
9 | CN1CCc2cc3c(cc2[C@H]1[C@@H]1OC(=O)c2c1ccc1c2OCO1)OCO3 | 1.06 ± 0.014 | 1.07 ± 0.13 | 1.05 ± 0.05 | 0.9 ± 0.011 | 1.045 ± 0.0071
10 | O=[N+]([O-])c1cc(O)c(O)c([N+](=O)[O-])c1 | 0.891 ± 0.081 | 0.942 ± 0.096 | 1.03 ± 0.073 | 0.831 ± 0.27 | 0.852 ± 0.044
11 | C/C=C(\C)C(=O)O[C@H]1C[C@@H](OC(C)=O)[C@@]2(C(=O)OC)CO[C@H]3[C@@H](O)[C@@](C)([C@]45O[C@@]4(C)[C@H]4C[C@@H]5O[C@@H]5OC=C[C@@]54O)[C@H]4[C@]1(CO[C@]4(O)C(=O)OC)[C@@H]32 | 0.998 ± 0.017 | 0.999 ± 0.087 | 0.959 ± 0.051 | 0.973 ± 0.052 | 0.962 ± 0.04
12 | CCCCCCCCCCCCOC(=O)[C@H]1OC(=O)[C@H](O)[C@H]1C(=O)OO [Cinatrin C1] | 1.03 ± 0.11 | 1.02 ± 0.033 | 0.995 ± 0.035 | 0.905 ± 0.054 | 0.977 ± 0.033
13 | CCC1(CC)C(=O)C=CNC1=O | 0.965 ± 0.016 | 0.923 ± 0.025 | 0.926 ± 0.013 | 1.02 ± 0.09 | 1.07 ± 0.021
14 | C/C=C(/C)C(=O)O[C@H]1CC[C@@]2(C)[C@@H]3CC[C@H]4[C@]5(O)C[C@H](O)[C@@]6(O)[C@@H](CN7C[C@@H](C)CC[C@H]7[C@@]6(C)O)[C@]5(O)C[C@]42O[C@]13O | 0.9805 ± 0.0064 | 0.892 ± 0.06 | 1.04 ± 0.064 | 1.16 ± 0.064 | 1.185 ± 0.0071
15 | COc1cc(O)c2c(=O)oc3cc(O)cc(C)c3c2c1 [Alternariol-9-methylether] | 0.979 ± 0.044 | 1.03 ± 0.073 | 1.01 ± 0.042 | 0.946 ± 0.1 | 1.06 ± 0.064
16 | C[C@H]1O[C@@H](O[C@H]2[C@@H](O)C[C@H](O[C@H]3[C@@H](O)C[C@H](O[C@H]4CC[C@@]5(C)[C@H](CC[C@@H]6[C@@H]5CC[C@]5(C)[C@@H](C7=CC(=O)OC7)[C@@H](O)C[C@]65O)C4)O[C@@H]3C)O[C@@H]2C)C[C@H](O)[C@@H]1O | 0.632 ± 0.13 | 0.649 ± 0.21 | 0.765 ± 0.11 | 0.611 ± 0.61 | 0.685 ± 0.25
17 | O=c1cccc2n1C[C@@H]1CNC[C@H]2C1 | 0.978 ± 0.045 | 0.981 ± 0.015 | 1.005 ± 0.0071 | 0.84 ± 0.15 | 0.907 ± 0.044
18 | O=c1ccc2cc(O[C@@H]3O[C@H](CO)[C@@H](O)[C@H](O)[C@H]3O)c(O)cc2o1 | 1.04 | 0.922 and 0.995 | 0.965 and 0.998 | 1.23 and 1.08 | 1.09 and 1.19
19 | COP(=S)(OC)Oc1ccc(SC)c(C)c1 | 1 ± 0.014 | 1.07 ± 0.085 | 1.04 ± 0.042 | 1.07 ± 0.028 | 1.01 ± 0.1
20 | COc1ccc2c(c1O)-c1c(OC)c(OC)cc3c1[C@H](C2)N(C)CC3 | 0.993 ± 0.067 | 1.055 ± 0.0071 | 1 ± 0.035 | 0.885 ± 0.089 | 0.926 ± 0.012
21 | CC(C)CC(N(C)C)C1(c2ccc(Cl)cc2)CCC1 (stereo not given) | 0.917 ± 0.072 | 0.924 ± 0.013 | 1.02 ± 0.042 | 0.991 ± 0.042 | 0.87 ± 0.073
22 | COc1ccc(Cc2nccc3cc(OC)c(OC)cc23)cc1OC | 1.09 ± 0.085 | 1.01 ± 0.1 | 0.994 ± 0.066 | 0.961 ± 0.052 | 1.07 ± 0.057
23 | COc1ccc([C@H]2Oc3c(I)c(OC)cc(OC)c3C[C@@H]2O)cc1OC | 0.912 ± 0.011 | 0.89 ± 0.0071 | 1 ± 0.042 | 0.959 ± 0.2 | 1.07 ± 0.23
24 | Oc1ccc(Cl)cc1 | 1.06 ± 0.064 | 0.892 ± 0.025 | 0.961 ± 0.04 | 1.03 ± 0.042 | 1.115 ± 0.0071
25 | CNC1CC(N)C(O)C(OC2OC(CO)C(O)C3OC4(OC(C(N)CO)C(O)C(O)C4O)OC23)C1O (stereo not given) | 0.983 ± 0.039 | 0.98 ± 0.029 | 0.985 ± 0.017 | 0.979 ± 0.073 | 0.988 ± 0.011
26 | COc1cc(OC)c(OC)cc1C=O | 0.981 ± 0.13 | 1.01 ± 0.035 | 0.988 ± 0.06 | 0.925 ± 0.0042 | 0.963 ± 0.04
27 | N#C/C(=C\c1cccc(O)c1)C(=O)O [alpha-CYANO-3-HYDROXYCINNAMIC ACID] | 1.05 ± 0.028 | 1.01 ± 0.033 | 1.04 ± 0.028 | 1.15 ± 0.18 | 1.02 ± 0.014
28 | N.N.[Cl][Pt][Cl] | 1.1 ± 0.11 | 1.07 ± 0.014 | 1.02 ± 0.014 | 0.939 ± 0.016 | 0.954 ± 0.08
